# Bioassay records: PubChem, Broad Institute
# This is a sample that favours compounds with a hit; in the whole collection about 2.1% have one here.
# aSyn 5UTR inh: MLPCN primary screen, SNCA 5' untranslated region | alpha-synuclein 5'UTR reporter, inhibitor activity | inhibition, % (tested at 7.5 µM) | 0.82% of 300,000 active | AID 1813; in the data active = inhibition above about 60%; inconclusive = no clear call, values can overlap the other calls;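 also: H4 neuroglioblastoma cells stably carrying SNCA 5'UTR luciferase fusion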
# LMP1 NFkB inh: inhibitors of Epstein-Barr LMP1-induced NF-kappaB reporter; LMP1-induced NF-kappaB luciferase reporter cells, luminescence; inhibition, % at 12.5 µM; 0.69% of 350,000 active; AID 504558; in the data active = inhibition above about 41%; inconclusive = no clear call, values can overlap the other calls
# PAX8 reporter: PAX8 transcriptional activity inhibition. inhibition, % at 12.6 µM. 1.2% of 360,000 active. RMG-I TPO-luciferase reporter, SteadyGlo, 24 h;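 active = mean replicate inhibition at least 60% with every replicate also reaching 60%; inconclusive = only one of the two criteria is met; inactive = mean below 60% and not all replicates reaching 60%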;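 also: luciferase light reporting Pax8 driven TPO promoter activity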
# MITF TRPM1 inh: reduces MITF-dependent TRPM1 promoter luciferase signal. SK-MEL-5 TRPM1 promoter luciferase, 24 h. inhibition, % at 12.5 µM. 0.83% of 330,000 active;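 active = mean inhibition across replicates of 60% or more, whatever share of single replicates reaches that level; inconclusive = some that reach 60%, reason not given; inactive = mean inhibition across replicates below 60%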
# Shn3 3UTR inh: inhibitors of Schnurri-3 3'UTR reporter in osteoblasts; inhibition, % at 12.5 µM; AID 588674; Clone20 osteoblast Shn3 3'UTR firefly luciferase, 24 h; 0.52% of 360,000 active;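 active = mean inhibition of at least 75% with every replicate also reaching 75%; inconclusive = mean inhibition at least 75% but some replicate below; inactive = mean inhibition below 75%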
# Numbers stand for hits; – = inactive; ? = inconclusive; · = no result given.
SMILES,aSyn 5UTR inh,LMP1 NFkB inh,PAX8 reporter,MITF TRPM1 inh,Shn3 3UTR inh
CC(=NNc1nc2ccccc2s1)c1ncccn1,·,63,–,–,–
C#CCOCCOCCOCCNc1nc(N2CCN(C(=O)CCCCCCCCCCNC(=O)Cn3cc(C[C@@H](C)O)nn3)CC2)nc(N2CCN(C(=O)CCCCCCCCCCNC(=O)[C@@H]([C@H](C)CC)n3cc(CCCCCN)nn3)CC2)n1,·,–,·,99,–
CC(=O)Nc1ccc(S(=O)(=O)N2CCN(c3cc4c(cc3[N+](=O)[O-])n(C)c(=O)n4C)CC2)cc1,–,–,·,–,–
CCC(=O)OCC(=O)c1c(N)n(Cc2ccccc2)c(=O)n(C)c1=O,–,–,·,–,–
COc1cc(/C=C/c2nc3ccccc3s2)cc(OC)c1O,–,–,–,–,–
COC(=O)c1cccc(Nc2ncnc3sccc23)c1,–,–,–,–,–
CC(c1ccccc1)c1nnc(NC(=O)Nc2ccccc2)s1 (stereo not drawn),–,–,–,–,–
COc1ccccc1/C=C1\SC(=S)N(CCC(=O)NCCCn2ccnc2)C1=O,–,–,–,–,–
COc1ccc(Cc2c(-c3ccc(OC)c(OC)c3)nc3c(C)cc(Br)cn23)c(C)c1,·,·,66,·,–
CN(/N=C/c1cc(Br)cc(Br)c1O)c1cccc(C(F)(F)F)n1,70.2,–,–,–,–
C[C@@H]1CN([C@@H](C)CO)C(=O)c2cc(NC(=O)Nc3ccc(F)cc3)ccc2O[C@@H](C)CCCCO[C@@H]1CN(C)S(=O)(=O)c1cccs1,·,·,–,·,·
COC(=O)c1ccccc1NC(=O)CSc1nnc(-c2ccc(C)cc2)o1,–,·,·,·,·
O=C(CCS(=O)(=O)c1ccc(Br)cc1)N1CCN(c2ccc(F)cc2)CC1,–,–,–,–,–
CCOc1cc(N2CCOCC2)c(OCC)cc1NC(=O)c1ccc2ncsc2c1,·,–,–,–,–
CCN1/C(=C/c2ccc3cc(C)ccc3[n+]2CC)Sc2cc(C)ccc21,·,–,88.8,85.1,?
Cc1cc(C(=O)N/N=C/c2ccc(C)o2)c2ccccc2n1,65,–,–,–,–
Cc1ccnc(NC(=O)CCC(=O)N(CC(=O)NC2CCCCC2)c2ccc3c(c2)OCO3)c1,–,–,·,–,–
Cc1ccc2c(c1)N(C)/C(=C/c1cccc[n+]1C)S2,–,–,79,–,88
Cc1cc2nc(-c3cc(N4CCOCC4)ccc3[N+](=O)[O-])ccn2n1,–,–,–,–,–
CC(/C=C1\SC(=O)N(CC(=O)Nc2ccc(O)cc2)C1=O)=C\c1ccccc1,–,–,87.1,–,–
CN1C(=O)N(C)c2ccc(C=O)c3cccc1c23,–,86,–,–,–
NC(=O)CC(NC(=O)c1ccccc1)c1ccc(N2CCC(Cc3ccccc3)CC2)c([N+](=O)[O-])c1 (stereo not drawn),–,–,–,–,91
O=C(C[C@@H]1C[C@H]2c3cc(NS(=O)(=O)c4ccc(F)cc4)ccc3O[C@H]2[C@@H](CO)O1)NCc1ccc(Oc2ccccc2)cc1,·,·,90.7,·,·
CC(C)n1cc(/C=C/c2cc[n+](C)cc2)c2ccccc21,–,–,83,63,–
Cc1cc(C)c(C)c(S(=O)(=O)N2CCN(c3ncnc4ccccc34)CC2)c1C,·,–,–,–,86
SMILES,aSyn 5UTR inh,LMP1 NFkB inh,PAX8 reporter,MITF TRPM1 inh,Shn3 3UTR inh
Cc1cc(C)c(C)c(S(=O)(=O)N2CCN(c3ccccn3)CC2)c1C,–,–,–,–,–
Cc1nc(SC(C)C(=O)NC2CCCCC2C)c2c(C)c(C)sc2n1 (stereo not drawn),–,–,–,–,–
OC[C@@H]1CC[C@@H]2O[C@H](CCc3ccc(C#CCc4ccccc4)cc3)[C@@H](n3cc(-c4ccccc4)nn3)C[C@@H]2O1,·,·,71.6,·,·
CCOC(=O)C1=NN(c2ccccc2)C(c2ccccc2)CC1=O (stereo not drawn),–,–,–,–,–
COc1ccccc1-c1ccc([C@@H]2[C@@H]3CN(S(=O)(=O)c4ccc(-c5ccccc5)cc4)C[C@H]2N3)cc1,·,·,107,·,·
O=C1NC(Cc2ccccc2)C(=O)N1Cc1cc([N+](=O)[O-])cc2c1OCOC2 (stereo not drawn),–,55,–,–,–
COc1ccc2cc(/C=N/NC(=O)c3ccc(CN(c4ccc(C)c(C)c4)S(C)(=O)=O)cc3)c(Cl)nc2c1,65,–,–,–,–
Cc1ccc(C(=O)N/N=C/c2ccc([N+](=O)[O-])s2)cc1,108,–,·,105,90
COc1cc(/C=C2/SC(=S)N(Cc3ccccc3)C2=O)ccc1OCC(=O)O,–,47,–,–,–
CCC(C(=O)Nc1ccc(N2CCOCC2)c(S(=O)(=O)Nc2ccccc2OC)c1)c1ccccc1 (stereo not drawn),·,–,–,–,–
Nc1nonc1C(=O)NCCNCc1cc(Br)ccc1OCc1ccc(F)cc1,–,–,·,–,90.5
COc1ccc(-n2cc(-c3ccccc3)[n+]3c2CCCCC3)cc1,–,–,–,–,–
Cc1ccc(C)c(NC(=S)N2CCC(NC(=O)c3cccc(F)c3)CC2)c1,–,–,–,–,–
Cc1ccc(S(=O)(=O)N2C[C@@H]3N[C@H](C2)[C@@H]3c2ccc(-c3cccc(C)c3)cc2)cc1,·,·,–,·,·
O=C(C[C@@H]1CC[C@H]2[C@@H](COC[C@H](O)CN2Cc2ccc(Oc3ccccc3)cc2)O1)N1CCN(c2ccccc2)CC1,·,·,64,·,·
Cc1ccc2nc(NC(=S)NC(=O)c3ccco3)sc2c1,–,–,–,–,–
Cc1ccc2nc(NC(=O)c3ccc(-c4nc5ccccc5s4)s3)sc2c1,·,–,–,–,–
O=C(C[C@@H]1C=C[C@H](NC(=O)c2ccncc2)[C@H](CO)O1)NCc1ccncn1,·,·,–,·,·
CCOC(=O)C1C(=O)C=C(c2cccs2)CC1c1ccccc1C (stereo not drawn),–,–,–,–,–
COc1ccc(NC(=O)c2cccc(S(=O)(=O)N3CCOCC3)c2)cc1,–,–,–,–,–
CCCCN1/C(=C/c2cccc[n+]2C)Sc2cc(NC(C)=O)ccc21,–,–,–,–,–
COC(=O)[C@]12CCCCC=C1N(Cc1ccc3c(c1)OCO3)C(=O)[C@H](CC(=O)N1CCCC1)C2,·,·,–,·,·
CCOCCCNC(=O)CNC(=S)N(Cc1ccccc1F)C1CCCCC1,–,–,·,–,–
CCCCN1/C(=C/c2ccc3ccccc3[n+]2CC)Sc2ccccc21,80.2,52.4,·,69.1,89.9
CC(C)(C)OC(=O)NCc1ccc(CNC(=O)c2nc[nH]c2C(=O)NCc2ccc(CNC(=O)OC(C)(C)C)cc2)cc1,·,–,–,–,87
COc1ccc(N2CCN(Cc3cc(=O)oc4cc(-c5ccccc5)c(O)cc34)CC2)cc1,73,–,·,–,–
CC(C)Oc1ccccc1C1CC(=O)Nc2cc3c(cc21)OCCO3 (stereo not drawn),73,–,80,–,–
O=[N+]([O-])c1ccc(C2=NCCO2)cc1,–,–,–,–,–
CCOC(=O)C(C)Oc1cccc2c(=O)n(CC(=O)NCc3ccc4c(c3)OCO4)ccc12 (stereo not drawn),65,–,–,–,–
